Source: PubChem BioAssay (Broad Institute)
A selection follows.
aSyn UTR act – Activators via SNCA 5'UTR binding, MLPCN; AID 1814, 2009; alpha-synuclein 5'UTR reporter, activators screen; activity score, % (tested at 7.5 µM), hits read low; actives 7.1% (n = 300,000); in the data active = activity score below about -60%
* marks the source's active call; other numbers are inactive results.

SMILES	aSyn UTR act
N#Cc1ccsc1NC(=O)COC(=O)c1cc2ccccc2cc1O	-178.1*
CCc1ccc(NC(=O)c2noc3c2CCc2ccccc2-3)cc1	-95.3*
COc1cccc(NC(=O)c2ccco2)c1	-115.6*
O=C1NC(c2cccc(Br)c2)=N/C1=C\c1ccco1	-105.6*
COc1ccc(N=c2sc3ccccc3n2C)cc1	-172.2*
Cc1nc2ccc(NC(=O)c3cncc(Br)c3)cc2s1	-87.1*
Clc1ccc(Nc2nc3cccnc3s2)cc1	-143.8*
O=C(N/N=C/c1ccc(N2CCOCC2)cc1)c1ccccn1	-103.1*
O=C(COc1cc(Cl)ccc1Cl)Nc1ccc2c(c1)CCC2	-64.4*
O=C(NCc1cccs1)Nc1ccc2c(c1)OCO2	-145.0*
O=C(N/N=C/c1ccc(O)cc1O)c1ccc(CN2C(=O)c3cccc4cccc2c34)cc1	62.5
O=C1c2ccccc2C(=O)N1CCOc1cccc(Br)c1	-71.2*
Cc1cccc(Cc2nnc(CCC(=O)N(C)CCc3ccccc3)o2)c1	-136.5*
COc1ccc(C(=O)/C=C2/C(=O)Nc3ccccc32)cc1	-98.9*
O=C(CN1C(=O)CCC1=O)c1ccc(-c2ccccc2)cc1	-81.7*
C/C(=N\Nc1cccc(C(=O)O)c1)c1cc2ccccc2o1	-66.4*
CC(C)OCCCNC(=O)c1ccc(Br)cc1	-73.4*
O=C(Nc1cc2c(ccc3ccccc32)oc1=O)C1CCCCC1	-62.2*
O=c1oc2ccccc2cc1-c1nc(-c2ccccc2)no1	-130.8*
CCS(=O)(=O)c1ncc(Cl)c(C(=O)Nc2ccc(S(=O)(=O)N3CCC(C)CC3)cc2)n1	65.1
CCOC(=O)c1sc(-c2ccc(Br)cc2)cc1N	-185.4*
O=C(Nc1cc(-c2ccccc2)[nH]n1)c1ccc(Cl)cc1	-123.7*
COc1ccc(/C=N/Nc2nc(C(=O)O)cs2)cc1	-78.4*
COc1cc(/C=C(/C#N)c2nc3ccccc3[nH]2)ccc1OC(=O)c1ccco1	-113.8*
O=C(NCCc1ccccc1)c1ccc2c(c1)OCCCO2	107.1
SMILES	aSyn UTR act
Cc1ccc(Nc2nc(CSc3nnc(-c4ccccc4C)n3C)cs2)cc1	-93.3*
Cc1cc(C(=O)CSc2nnc(N)s2)c(C)n1Cc1cccs1	69.0
CC(C)(C)c1ccc(S(=O)(=O)NCC(=O)Nc2ccc(-c3nc4ccccc4s3)cc2)cc1	-100.5*
COc1ccc(/C=C2\SC(=O)N(CCCC(=O)Nc3ccc(C(=O)O)cc3)C2=O)cc1OC	73.4
Cc1cccnc1NC(=O)/C=C/c1ccc2c(c1)OCO2	-151.4*
C/C(=N/N=C/c1ccc(N(C)C)cc1)c1ccccc1	-159.6*
CN(C(=O)c1cccc(N2C(=O)C3C4C=CC(C4)C3C2=O)c1)C1CCCCC1 (stereo unspecified)	-102.5*
Cc1ccccc1COc1ccc(/C=N/NC(=O)c2nnn(-c3nonc3N)c2CN2CCC(C)CC2)cc1	-77.7*
O=S(=O)(Nc1cccc(-c2ccc(N3CCCCCC3)nn2)c1)c1ccc(C(F)(F)F)cc1	-87.7*
COc1cc(C(c2c(C)[nH][nH]c2=O)c2c(C)[nH][nH]c2=O)ccc1OCc1ccc([N+](=O)[O-])cc1	-145.8*
COc1cc(/C=C/c2ccc(O)cc2)cc(OC)c1	-156.1*
O=C(Cc1ccc(Br)cc1)NCc1ccccc1	-66.9*
Brc1ccc(-c2nc(-c3cccnc3)no2)o1	-164.3*
Cc1cc(C)c2c(N)c(-c3nc4ccccc4[nH]3)sc2n1	-130.8*
O=C1c2ccccc2S(=O)(=O)c2cc(N3CCC4(CC3)OCCO4)ccc21	-118.1*
Cc1c(C(=O)Nc2ccc(Br)cc2)cnn1C	-112.1*
CCn1c2ccccc2c2cc(NC(=O)C(=O)N3CCOCC3)ccc21	-63.5*
Oc1ccccc1/C=N/Nc1ccccc1	-133.2*
CCOC(=O)Nc1nc2ccccc2s1	-124.9*
CCCOc1ccc(-c2nc(-c3ccc(N)cc3)cs2)cc1	-122.8*
COc1ccc(-n2nc3cc(C)c(N)cc3n2)cc1Cl	-141.9*
Cc1cc(NC(=O)c2cncc(Br)c2)ccc1NC(=O)c1cc2ccccc2o1	78.0
O=C(c1ccc(CS(=O)Cc2ccccc2Cl)o1)N1CCN(c2ccccn2)CC1 (stereo unspecified)	-84.9*
COc1cc(NC(=O)c2cccc(Br)c2)nc(OC)n1	-105.2*
CN(C)/C=N/c1ncc(C(=O)c2ccc(Cl)cc2)s1	-72.4*
SMILES	aSyn UTR act
c1ccc2c(c1)CCN(c1nc3cc4c(cc3s1)OCCO4)C2	75.1
Cc1c(-c2nc(N)nc(Nc3ccccc3F)n2)oc2ccccc12	-178.3*
Cc1cccc(NC(=O)Cc2c(F)cccc2Cl)n1	-103.2*
O=C(Nc1ccc(Cl)cc1Cl)c1csc(-c2cccnc2)n1	-71.9*
Cn1c(CSc2ccccc2)c(C#N)c2ccccc21	-131.1*
COc1ccc2[nH]c(=O)c(CN(Cc3cccs3)S(=O)(=O)c3c(C)ccc4nsnc34)cc2c1	89.3
CC(=O)c1ccc(OCc2cc(C(=O)N3CCCCC3c3cccnc3)no2)cc1 (stereo unspecified)	-82.8*
Cc1ccc(-c2nn(-c3ccccc3)cc2NC(=O)CCl)cc1	-71.1*
CS(=O)(=O)c1ccc2nc(NC(=O)C3COc4ccccc4O3)sc2c1 (stereo unspecified)	-97.6*
O=c1nc2c(-c3cccc(Br)c3)n[nH]n2c2ccccc12	-175.9*
CCOC(=O)c1sc(Nc2nc(C)cc(C)n2)nc1C	84.1
COc1ccc(Nc2cnn(-c3nc4ccccc4s3)c(=O)c2Cl)cc1	-138.8*
Cc1cs/c(=N/C(=S)Nc2ccccc2)n1C	-114.5*
Cc1ccccc1-c1nc2cc(Cl)ccc2o1	-182.6*
O=C(CC(=O)c1ccccc1)Nc1ccccc1C(F)(F)F	-63.4*
C=C(C)C1CC=C(C)/C(=N/NC(=O)c2ccoc2C)C1 (stereo unspecified)	-149.6*
c1ccc(-c2cccc(-c3ccccn3)n2)nc1	76.6
COc1cc(/C=N/Nc2ccc3ccccc3c2)ccc1OC(=O)c1ccco1	-76.2*
COC(=O)Nc1nc(C)c(C(=O)c2ccccc2)s1	-105.0*
COc1ccc([C@@H](C)NC(=O)c2ccc3oc(C(C)C)nc3c2)cc1	-70.5*
O=c1cc(-c2ccccc2)[nH]c2ccc(F)cc12	86.6
COc1ccccc1C(NC(C)=O)c1cc(Cl)c2cccnc2c1O (stereo unspecified)	67.5
O=C(Nc1ccc(Cl)cn1)c1ccc(COc2ccccc2Br)o1	-116.7*
CCC(=O)c1ccc(OCc2ccccc2)c(OC)c1	-85.4*
Cc1cccc(-n2ncc3c(N4CC(C)CC(C)C4)ncnc32)c1 (stereo unspecified)	-109.1*
SMILES	aSyn UTR act
CC1CCC(NC(=O)c2ccc(NC(=O)c3ccc(=O)[nH]c3)cc2)CC1 (stereo unspecified)	-67.5*
C=CCc1ccc(OCCn2cccc2C=O)c(OC)c1	-139.7*
Cc1ccc(OCc2cc(C(=O)NC(C)Cc3cccnc3)no2)cc1C (stereo unspecified)	-82.2*
CC(=O)Nc1cccc(C(=O)/C=C/c2ccc(Br)cc2)c1	-75.5*
Cc1cccc(NC(=O)c2cnn3ccccc23)c1C	-84.6*
O=C(CSc1nnc(-c2ccc(Cl)cc2)o1)N1CCOCC1	-153.6*
COc1cccc2c1C(=O)c1c(O)c3c(c(O)c1C2=O)C[C@@](O)(C(=O)CO)C[C@@H]3O[C@H]1C[C@H](N)[C@H](O)[C@H](C)O1	109.3
CCOC(=O)c1c(C)oc2c1c1c(c3ccccc32)OCN(Cc2ccccn2)C1	-101.5*
O=c1c(Cl)c(Nc2cccc(Cl)c2)cnn1-c1nc2ccccc2s1	-78.1*
O=C(CNC(=O)c1sc2ccccc2c1Cl)NC1CC1	-118.3*
COCCn1c(C(F)(F)F)ccc(NC(=O)c2ccccc2)c1=O	-96.5*
C/C(=N\Nc1nc(-c2ccccn2)nc2ccccc12)c1ccc(F)cc1	75.3
COc1ccccc1C(=O)NNC(=O)c1ccccc1	-74.0*
Brc1ccc(-c2noc(C3CCCCC3)n2)cc1	-143.0*
Cc1nc2nc(-c3cccs3)[nH]c2cc1Br	-148.9*
